Experimental data as given in PubChem BioAssay AID1259313 (Sanford-Burnham Center for Chemical Genomics, 2017).
Among all 340,000 compounds or so, about 8,500 (2.5%) were called active.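 The calls were made as follows: active = melting temperature shift of at least 10% of the positive control shift, at one fixed dose; inactive = the rest.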 Only a selection was taken, and actives are over-represented in it overall.

System: Glutamate receptor ionotropic, NMDA 3A (GRIN3A) ligand-binding domain
Assay: binders of NR3A ligand-binding domain, primary screen, biophysical, differential scanning fluorimetry, uHTS (AID 1259313)
Settings: NR3A LBD differential scanning fluorimetry, at 25 µM, hits give high values, 0% = protein alone, 100% = glycine-bound protein

| SMILES | Tm shift relative to glycine control |
| --- | --- |
| O=C(COC(=O)c1ccncc1)Nc1ccc2c(c1)OCO2 | -0.26% (inactive) |
| Cc1ccc(Nc2nc(N)nc(CN3CCN(Cc4ccccc4)CC3)n2)cc1Cl | -0.21% (inactive) |
| Cc1ccc(C(=O)COC(=O)CCN2C(=O)C3C4CC(C(Br)C4Br)C3C2=O)cc1 (configuration not stated) | 18% (active) |
| CC/C(=N\O)C(C)(C)/[N+]([O-])=C/c1ccc(Br)cc1 | 0.62% (inactive) |
| O=C1OCCN1C(=O)[C@H]1[C@H](c2ccc(F)cc2)C(c2ccccc2)=NN1c1ccc(Br)cc1 | 16% (active) |
| Cc1cc(C)c(C#N)c(SCS(=O)c2ccc(C(C)(C)C)cc2)n1 (configuration not stated) | 1.37% (inactive) |
| COc1cc(OC)cc(C(=O)NC(C(=O)N2CCC2)C(C)C)c1 (configuration not stated) | -1.01% (inactive) |
| O=C(CN1CCN(C(=S)NC2CCCC2)CC1)Nc1ccc(Oc2ccccc2)cc1 | -2.87% (inactive) |
| FC(F)(F)c1cccc(NC(=S)Nc2cccc(Cl)c2)c1 | 15.7% (active) |
| O=C(CN1C(=O)CCS(=O)(=O)c2ccccc21)NCc1ccc(F)cc1 | -2.05% (inactive) |
| Cc1ccc(-n2nc(C)c(/C=N/NC(=O)c3cccs3)c2Cl)cc1 | -1.88% (inactive) |
| COC(=O)c1cc(NS(=O)(=O)c2ccc3c(c2)c(=O)n(C)c(=O)n3C)cc(C(=O)OC)c1 | -17.2% (inactive) |
| Cc1nc(C)c(-c2nnc(-c3cccc(S(=O)(=O)N(C)C)c3)o2)cc1C(=O)NN | 4.67% (inactive) |
| Cc1c(NS(=O)(=O)c2cccc(C(=O)Nc3ccc(SC(F)F)cc3)c2)c(=O)n(-c2ccccc2)n1C | -4.82% (inactive) |
| CN1C(=O)c2cccc3c(N)ccc(c23)C1=O | 11.8% (active) |
| CCN(CC(=O)Nc1c(F)cccc1F)C(=O)CN1c2cccc3cccc(c23)S1(=O)=O | -0.42% (inactive) |
| COc1cc2[nH]c(=S)n(CCN3CCCCC3C)c(=O)c2cc1OC (configuration not stated) | -1.68% (inactive) |
| CN(C)c1nc(=Nc2cccc(Cl)c2)ss1 | -11% (inactive) |
| CC(c1ccccn1)N(CCN(C)C)C(=S)Nc1ccccc1F (configuration not stated) | 0% (inactive) |
| COc1cc(/C=C2/C(=O)ON=C2C)ccc1OCc1cccc(F)c1 | -26.4% (inactive) |
| Cc1ccc2[nH]cc(CCNC(=O)C3CCCCC3)c2c1 | 1.08% (inactive) |
| COc1ccccc1C(=O)NC(CCSC)C(=O)N1CCN(C(C)=O)CC1 (configuration not stated) | -1.22% (inactive) |
| O=C(CSc1c2c(nc3ccc(Cl)cc13)CCCC2)NCc1ccco1 | 0.25% (inactive) |

| SMILES | Tm shift relative to glycine control |
| --- | --- |
| Cc1c(NC(=O)c2cc(-c3ccc(Cl)s3)nc3ccccc23)c(=O)n(-c2ccccc2)n1C | 1.05% (inactive) |
| COCCOC(=O)C1=C(C)N=c2s/c(=C\c3cccs3)c(=O)n2C1c1cccs1 (configuration not stated) | -1.71% (inactive) |
| Cc1nc2cc(C(F)(F)F)ccc2n1CCNc1nc(-c2cc(Cl)c(N)c(Cl)c2)cs1 | -2.53% (inactive) |
| CCOC(=O)C1CCN(C(=O)c2cccc(S(=O)(=O)N(CC)c3ccccc3)c2)CC1 | 0.33% (inactive) |
| Cc1ccc(-c2cc(C(=O)NN)n[nH]2)o1 | -1.08% (inactive) |
| Cc1nc2ccccc2c(=O)n1NC(=O)c1ccc(Cl)c([N+](=O)[O-])c1 | 0.49% (inactive) |
| CC(C)(C)C1CCC(=NNC(=O)c2cc(-c3ccccc3)n[nH]2)CC1 (configuration not stated) | -5.15% (inactive) |
| Cc1ccc(N=C2NC(=O)/C(=C/C=C/c3ccco3)S2)cc1C | 9.42% (inactive) |
| Cc1ccc(C(=O)N/N=C/c2cccc3ccccc23)cn1 | -0.89% (inactive) |
| NS(=O)(=O)c1ccc(NC(=O)COC(=O)CCc2c[nH]c3ccccc23)cc1 | -3.19% (inactive) |
| Cc1ccc(Nc2nc(CSc3nnnn3-c3ccccc3)cc(=O)[nH]2)cc1 | 10.7% (active) |
| NC(=S)Nc1c(Cl)cccc1Cl | 2.25% (inactive) |
| COc1ccc2[nH]cc(CCN3C(=O)c4ccc(C(=O)O)cc4C3=O)c2c1 | -2.98% (inactive) |
| Nc1cccc(-c2cc(-c3ccccc3)nc(-c3cccc(N)c3)n2)c1 | 42.8% (active) |
| COc1ccc(C)cc1S(=O)(=O)Nc1cccc(Cl)c1Cl | -5.61% (inactive) |
| O=C(O)C(c1ccccc1)N1C(=O)/C(=C\c2ccc(-c3cccc(Cl)c3)o2)SC1=S (configuration not stated) | 27.7% (active) |
| CCCNC(=O)Nc1ccccc1C(=O)Nc1ccc(OC)cc1 | 0% (inactive) |
| CCCC(C(=O)OCCN(CC)CC)(c1ccccc1)c1ccccc1 | -1.26% (inactive) |
| CC(OC(=O)CNC(=O)c1cccc(F)c1)C(=O)NC1CCCCC1C (configuration not stated) | -0.43% (inactive) |
| Oc1ccccc1-c1cc(-c2ccc(Cl)cc2)n[nH]1 | 31% (active) |
| CC1Cc2ccccc2N1CC(=O)Nc1ccc2c(c1)OC(F)(F)O2 (configuration not stated) | -9.28% (inactive) |
| CC(C)n1cnc2c(Nc3cccc(Cl)c3)nc(N(CCO)CCCO)nc21 | 1.29% (inactive) |
| Cc1ccc(C(=O)N/C(=C/c2cccs2)C(=O)N2CCCCC2)cc1 | -1.69% (inactive) |

| SMILES | Tm shift relative to glycine control |
| --- | --- |
| Cc1ccc(NS(=O)(=O)c2ccc(N/N=C/c3ccccc3OCC(=O)O)c([N+](=O)[O-])c2)c(C)c1 | 3.61% (inactive) |
| COc1ccc(Nc2cc(=O)oc3ccccc23)cc1 | 13.9% (active) |
| CCN1CCN(c2nc(Nc3cc(OC)ccc3OC)nc(Nc3cc(OC)ccc3OC)n2)CC1 | -2.4% (inactive) |
| COc1ccc(Cc2nnc(N/N=C/c3ccccc3O)[nH]c2=O)cc1OC | -2.87% (inactive) |
| C[C@H](NC(=O)C1CC(=O)N(c2ccc3c(c2)OCCO3)C1)C(=O)N1CCC(C(=O)O)CC1 (some centres not stated) | -0.91% (inactive) |
| COc1ccc([C@H]2[C@H](C(C)=O)N3N=Cc4ccccc4C3C23C(=O)OC(C)(C)OC3=O)cc1 (some centres not stated) | 1.26% (inactive) |
| CNC(=O)c1sc(NCc2ccccc2OC)nc1C | 0.18% (inactive) |
| COc1ccc(NC(=O)CS(=O)(=O)c2ccccc2)cc1 | 2.82% (inactive) |
| NC1=C([N+](=O)[O-])C(c2ccccc2)C2=C(CCCC2=O)O1 (configuration not stated) | -0.34% (inactive) |
| COc1ccc(NC(=O)CCCC2CCCCC2)c(OC)c1 | 2.43% (inactive) |
| COc1ccc(Br)cc1CN(C)CC(=O)Nc1cc([N+](=O)[O-])ccc1OC | -12.7% (inactive) |
| CC1CCN(C(=O)COC(=O)CCC(=O)c2cccs2)CC1 | 0.85% (inactive) |
| O=C(O)c1cc(S(=O)(=O)N(Cc2ccccc2)c2cccc(C(F)(F)F)c2)ccc1Cl | 2.79% (inactive) |
| CN(c1ccccc1)S(=O)(=O)c1ccc(C(=O)NCCc2ccccc2)cc1 | -0.95% (inactive) |
| Cc1ccc(CNC(=O)CC2Sc3ccccc3NC2=O)cc1 (configuration not stated) | -1.5% (inactive) |
| COc1ccc(-c2cc(C(=O)n3cnc4ccccc43)c3ccccc3n2)cc1 | -1.16% (inactive) |
| CCN1CC(CN(C)Cc2nc(-c3ccc(Cl)cc3)no2)CC1=O (configuration not stated) | -0.89% (inactive) |
| Cc1ccc(N2C(=O)CN=C2Nc2nc(C)cc(C)n2)cc1 | -1.23% (inactive) |
| O=C(OC12CC3CC(CC(C3)C1)C2)c1ccc(NCc2cc(O)ccc2O)cc1 | 33.5% (active) |
| Cc1sc(NC(=O)C2=COCCO2)c(C#N)c1C | -1.88% (inactive) |
| O=C(NCc1ccccc1Cl)C1CCN(S(=O)(=O)c2cccc3nonc23)CC1 | 2.6% (inactive) |
| CCc1ccc(CNC(=O)C2CCN(c3nnc(C)c4c(C)n(-c5ccc(C)cc5)nc34)CC2)cc1 | -2.58% (inactive) |
| CCN=C1SC(CC(=O)Nc2ccc(C)cc2)C(=O)N1CC (configuration not stated) | 0.44% (inactive) |

| SMILES | Tm shift relative to glycine control |
| --- | --- |
| CC(N=Cc1nc(-c2ccccc2)oc1O)c1ccccc1 (configuration not stated) | 1.17% (inactive) |
| CCCc1nc(SCC(=O)Nc2ccc(S(=O)(=O)N(C)C)cc2)c2ccccc2n1 | 17.5% (active) |
| COc1cc(/C=C/CNC[C@H]2O[C@@H](n3cnc(C(N)=O)n3)[C@H](O)[C@@H]2O)ccc1O | -1.5% (inactive) |
| CC(C)(C)C(=O)Nc1ccc(-c2cn3cccnc3n2)cc1 | -0.98% (inactive) |
| O=C(CCNS(=O)(=O)c1ccccc1)NCCSc1ccc(Br)cc1 | -2.33% (inactive) |
| Cc1cccc(NC(=O)Nc2cccc(Oc3c(F)c(F)c(F)c(F)c3F)c2)c1 | 29.1% (active) |
| CCCC(=O)Nc1cccc(NC(=S)NC(=O)C(C)Oc2ccc(Cl)cc2Cl)c1 (configuration not stated) | 16% (active) |
| COc1ccc(CN2CN(C(C)C)CSC2=S)cc1 | 1.51% (inactive) |
| C/C(=N\NS(=O)(=O)c1ccc(Cl)cc1)c1ccc(NC(=O)c2ccco2)cc1 | -5.45% (inactive) |
| CCOC(=O)c1c(-c2ccccc2)oc2cc(Br)c(O)c(C=O)c12 | -7.04% (inactive) |
| S=c1[nH]nc(-c2cccs2)n1/N=C/c1cccs1 | 0.68% (inactive) |
| CC(C)NC(=O)C(=O)NCCCOC(C)C | 18.7% (active) |
| Cc1cc(C)cc(NS(=O)(=O)Cc2ccccc2)c1 | 1.07% (inactive) |
| O=C(COC(=O)c1ccc(F)cc1)Nc1ccc2c(c1)OCO2 | -2.46% (inactive) |
| CC(C)CN1CCNC(=O)C1CC(=O)N(C)CC1CCOCC1 (configuration not stated) | 0.85% (inactive) |
| C#CCOCCOCCOCCNc1nc(N2CCN(C(=O)CCCCCCCCCCNC(=O)[C@H](CCCCN)n3cc(C)nn3)CC2)nc(N2CCN(C(=O)CCCCCCCCCCNC(=O)[C@H](CO)n3cc(CCCSC)nn3)CC2)n1 | 24.7% (active) |
| COc1ccc(/C=N/NC(=O)c2ccncc2)cc1CN1CCCc2ccccc21 | -8.86% (inactive) |
| O=C(NC1(C(F)(F)F)NC(=O)N(C2CCCCC2)C1=O)c1ccco1 (configuration not stated) | 1.55% (inactive) |
| COc1cccc(/C=N/Nc2ncc(C(F)(F)F)cc2Cl)c1O | 24.2% (active) |
| CCCCN(C)C(=O)C1CCN(Cc2ccccn2)CC1 | 1.37% (inactive) |
| CC(=O)c1ccc(N2CCN(S(=O)(=O)c3ccc4c(c3)CC(=O)N4C)CC2)cc1 | 4.97% (inactive) |
| CCN1C(=O)C(=O)N(CC(=O)Nc2cc(C)ccc2C)C1=O | 1.68% (inactive) |
| O=C(CCNS(=O)(=O)c1ccc(Br)s1)NCc1ccccc1Cl | -2.24% (inactive) |
